What all share (assay): DAPPL (digital affinity profiling via proximity ligation, sequencing); 10 mM Tris-HCl pH 7.5, 50 mM NaCl, 1 mM DTT, 4% glycerol, room temperature, 30 min; GST-TFs on glutathione beads, 16-mer random dsDNA library, 0.1% formaldehyde crosslink after washing; high values mean tight binding
One experiment has as its target T1, FEV (Homo sapiens, UniProt Q99581 1-238).
T1 sequence: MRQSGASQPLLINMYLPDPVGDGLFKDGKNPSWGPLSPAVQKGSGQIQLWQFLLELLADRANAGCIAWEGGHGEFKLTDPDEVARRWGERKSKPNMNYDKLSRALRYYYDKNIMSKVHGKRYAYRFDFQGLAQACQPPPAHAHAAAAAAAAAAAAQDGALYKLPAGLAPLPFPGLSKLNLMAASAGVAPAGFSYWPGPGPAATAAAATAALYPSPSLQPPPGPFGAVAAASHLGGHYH
The following applies: protein: recombinant; tags: N-terminal GST; dsDNA, one strand shown. Put shortly: (§1)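 After expression in yeast as GST fusions, human transcription factors were bound to glutathione beads, DNA-barcoded and mixed with a tag-only sample. The pools were incubated with 200 nmole of a 16-mer random double-stranded DNA library in Tris/NaCl/DTT/glycerol buffer (30 min, room temperature), washed and crosslinked with 0.1% formaldehyde. Proximity ligation with BsaI/T4 ligase ran for 1 h at 37 °C, before PCR amplification and sequencing on an Illumina NextSeq500. Binding signal is a hexamer's read frequency for a factor divided by its frequency for the tag-only sample.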

In a further experiment the target is ETV5 (Homo sapiens, UniProt P41161 1-510). The following applies: protein: recombinant; tags: N-terminal GST; dsDNA, one strand shown. Put shortly: as §1
Another experiment has as its target HSF1 (Homo sapiens, UniProt Q00613 1-529). The following applies: protein: recombinant; tags: N-terminal GST; chain copies: 3; dsDNA, one strand shown. The procedure, abridged:
as §1

The next experiment deals with T2, SPIC (Homo sapiens, UniProt Q8N5J4 1-248).
T2 sequence: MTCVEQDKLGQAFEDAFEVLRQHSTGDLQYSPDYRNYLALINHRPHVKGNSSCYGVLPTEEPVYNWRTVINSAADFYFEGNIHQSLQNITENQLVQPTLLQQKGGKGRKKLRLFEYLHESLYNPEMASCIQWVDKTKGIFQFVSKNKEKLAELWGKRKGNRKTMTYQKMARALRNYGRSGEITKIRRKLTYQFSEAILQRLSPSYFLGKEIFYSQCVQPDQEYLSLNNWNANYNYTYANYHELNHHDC
The following applies: protein: recombinant; tags: N-terminal GST; dsDNA, one strand shown. Put shortly:
as §1

The target in a further experiment is ELF4 (Homo sapiens, UniProt Q99607 1-663). The following applies: protein: recombinant; tags: N-terminal GST; dsDNA, one strand shown. The procedure, abridged:
as §1

For a further experiment, the target named is T3, ELK4 (Homo sapiens, UniProt P28324-2 1-405).
T3 sequence: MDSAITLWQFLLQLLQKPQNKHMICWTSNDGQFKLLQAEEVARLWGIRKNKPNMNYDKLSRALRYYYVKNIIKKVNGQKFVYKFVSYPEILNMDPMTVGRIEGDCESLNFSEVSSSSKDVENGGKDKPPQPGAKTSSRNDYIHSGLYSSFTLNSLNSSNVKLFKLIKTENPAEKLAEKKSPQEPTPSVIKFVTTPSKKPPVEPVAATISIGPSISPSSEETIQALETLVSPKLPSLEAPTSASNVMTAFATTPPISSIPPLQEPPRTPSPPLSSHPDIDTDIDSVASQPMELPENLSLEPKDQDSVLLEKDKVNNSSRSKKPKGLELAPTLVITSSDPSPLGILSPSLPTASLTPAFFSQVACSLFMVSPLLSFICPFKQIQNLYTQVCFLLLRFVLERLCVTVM
The following applies: protein: recombinant; tags: N-terminal GST; dsDNA, one strand shown. The procedure, abridged:
as §1

The target of another experiment is T4, ETV2 (Homo sapiens, UniProt O00321 1-342).
T4 sequence: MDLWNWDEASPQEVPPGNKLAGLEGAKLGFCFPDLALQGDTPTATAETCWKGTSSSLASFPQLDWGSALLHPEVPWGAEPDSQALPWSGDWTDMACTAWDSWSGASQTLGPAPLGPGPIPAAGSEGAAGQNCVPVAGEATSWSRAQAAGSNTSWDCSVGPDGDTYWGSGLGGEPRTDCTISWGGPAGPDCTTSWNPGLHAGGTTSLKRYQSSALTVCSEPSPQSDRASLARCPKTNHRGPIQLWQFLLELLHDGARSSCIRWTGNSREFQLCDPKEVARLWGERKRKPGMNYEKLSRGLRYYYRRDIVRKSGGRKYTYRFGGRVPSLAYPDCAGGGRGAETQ
The following applies: protein: recombinant; tags: N-terminal GST; dsDNA, one strand shown. Put shortly: as §1

Another experiment has as its target T5, ELF3 (Homo sapiens, UniProt P78545 1-371).
T5 sequence: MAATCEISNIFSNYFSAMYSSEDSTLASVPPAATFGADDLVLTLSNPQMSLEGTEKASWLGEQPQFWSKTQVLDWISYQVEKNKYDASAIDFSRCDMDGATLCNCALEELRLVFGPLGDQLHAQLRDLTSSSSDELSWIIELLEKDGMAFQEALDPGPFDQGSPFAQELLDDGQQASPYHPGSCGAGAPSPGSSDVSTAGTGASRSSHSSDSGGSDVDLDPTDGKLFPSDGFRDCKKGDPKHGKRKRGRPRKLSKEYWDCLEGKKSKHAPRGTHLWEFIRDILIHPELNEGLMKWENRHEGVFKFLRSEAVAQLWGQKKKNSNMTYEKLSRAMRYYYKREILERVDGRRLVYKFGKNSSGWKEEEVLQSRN
The following applies: protein: recombinant; tags: N-terminal GST; dsDNA, one strand shown. The procedure, abridged:
as §1

Another experiment concerns the target CRX (Homo sapiens, UniProt O43186 1-299). The following applies: protein: recombinant; tags: N-terminal GST; dsDNA, one strand shown. The procedure, abridged:
as §1

The target of the next experiment is ETV1 (Homo sapiens, UniProt P50549 1-477). The following applies: protein: recombinant; tags: N-terminal GST; dsDNA, one strand shown. Put shortly:
as §1

For the next experiment, the target named is T6, ERF (Homo sapiens, UniProt P50548 1-548).
T6 sequence: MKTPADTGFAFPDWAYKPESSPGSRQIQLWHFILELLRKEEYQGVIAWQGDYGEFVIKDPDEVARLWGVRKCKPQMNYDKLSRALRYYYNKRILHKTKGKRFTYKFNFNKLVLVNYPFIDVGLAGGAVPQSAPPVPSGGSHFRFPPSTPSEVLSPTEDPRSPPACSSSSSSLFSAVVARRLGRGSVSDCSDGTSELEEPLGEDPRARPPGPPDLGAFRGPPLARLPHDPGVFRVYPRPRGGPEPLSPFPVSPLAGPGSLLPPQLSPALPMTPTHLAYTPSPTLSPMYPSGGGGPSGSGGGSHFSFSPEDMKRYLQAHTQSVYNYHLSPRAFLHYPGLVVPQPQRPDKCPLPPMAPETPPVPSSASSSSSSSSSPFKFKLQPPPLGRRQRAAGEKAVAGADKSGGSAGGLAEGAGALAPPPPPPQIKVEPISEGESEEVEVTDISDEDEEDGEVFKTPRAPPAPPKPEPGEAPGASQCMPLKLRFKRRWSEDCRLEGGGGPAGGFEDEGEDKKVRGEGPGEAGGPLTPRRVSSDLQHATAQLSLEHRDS
The following applies: protein: recombinant; tags: N-terminal GST; dsDNA, one strand shown. The procedure, abridged:
as §1

For another experiment, the target named is T7, ETV3L (Homo sapiens, UniProt Q6ZN32 1-361).
T7 sequence: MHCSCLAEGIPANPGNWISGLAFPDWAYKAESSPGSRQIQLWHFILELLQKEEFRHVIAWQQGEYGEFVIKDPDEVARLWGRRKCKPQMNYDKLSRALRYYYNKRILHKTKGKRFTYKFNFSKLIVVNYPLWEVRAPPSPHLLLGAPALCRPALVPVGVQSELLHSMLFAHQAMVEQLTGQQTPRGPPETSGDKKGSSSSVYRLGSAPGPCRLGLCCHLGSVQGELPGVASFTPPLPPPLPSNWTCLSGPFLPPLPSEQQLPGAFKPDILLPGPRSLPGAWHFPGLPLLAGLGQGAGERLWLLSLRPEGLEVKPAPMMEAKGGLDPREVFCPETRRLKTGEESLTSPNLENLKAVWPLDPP
The following applies: protein: recombinant; tags: N-terminal GST; dsDNA, one strand shown. The procedure, abridged: as §1

A further experiment concerns the target T8, ETS2 (Homo sapiens, UniProt P15036 1-469).
T8 sequence: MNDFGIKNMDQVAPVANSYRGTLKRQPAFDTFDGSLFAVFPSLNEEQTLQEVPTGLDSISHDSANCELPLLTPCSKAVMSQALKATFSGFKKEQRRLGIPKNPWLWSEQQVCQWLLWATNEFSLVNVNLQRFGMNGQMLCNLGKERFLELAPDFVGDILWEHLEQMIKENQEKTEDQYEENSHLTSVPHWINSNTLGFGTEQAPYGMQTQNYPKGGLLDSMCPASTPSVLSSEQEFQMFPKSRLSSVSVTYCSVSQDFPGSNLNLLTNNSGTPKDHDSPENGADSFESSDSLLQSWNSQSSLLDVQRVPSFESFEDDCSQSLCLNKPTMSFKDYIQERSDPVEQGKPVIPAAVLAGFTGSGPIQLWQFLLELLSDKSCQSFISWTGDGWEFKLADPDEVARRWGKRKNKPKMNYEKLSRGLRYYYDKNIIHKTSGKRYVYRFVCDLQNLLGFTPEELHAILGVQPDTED
The following applies: protein: recombinant; tags: N-terminal GST; dsDNA, one strand shown. Put shortly: as §1

The target of the next experiment is T9, SPDEF (Homo sapiens, UniProt O95238 1-335).
T9 sequence: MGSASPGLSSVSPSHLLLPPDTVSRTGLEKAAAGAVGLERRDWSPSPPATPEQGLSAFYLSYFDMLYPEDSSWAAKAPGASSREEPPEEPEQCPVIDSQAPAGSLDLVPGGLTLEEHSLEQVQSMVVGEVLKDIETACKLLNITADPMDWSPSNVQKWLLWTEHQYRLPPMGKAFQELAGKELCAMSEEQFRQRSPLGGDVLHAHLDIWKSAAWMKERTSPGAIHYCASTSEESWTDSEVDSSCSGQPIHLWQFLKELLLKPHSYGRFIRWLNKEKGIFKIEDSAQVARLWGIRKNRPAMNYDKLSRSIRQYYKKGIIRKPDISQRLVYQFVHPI
The following applies: protein: recombinant; tags: N-terminal GST; dsDNA, one strand shown. Put shortly: as §1

The next experiment deals with T10, ETV7 (Homo sapiens, UniProt Q9Y603 1-341).
T10 sequence: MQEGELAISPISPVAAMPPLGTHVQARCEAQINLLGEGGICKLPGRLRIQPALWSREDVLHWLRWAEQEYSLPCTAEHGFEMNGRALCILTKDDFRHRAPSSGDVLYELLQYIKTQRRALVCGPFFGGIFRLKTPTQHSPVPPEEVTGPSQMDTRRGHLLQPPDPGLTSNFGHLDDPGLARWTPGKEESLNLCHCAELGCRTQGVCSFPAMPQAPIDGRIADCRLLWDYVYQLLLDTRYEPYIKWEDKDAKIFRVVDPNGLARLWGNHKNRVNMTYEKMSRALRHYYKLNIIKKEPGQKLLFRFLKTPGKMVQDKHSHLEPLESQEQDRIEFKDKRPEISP
The following applies: protein: recombinant; tags: N-terminal GST; dsDNA, one strand shown. Put shortly: as §1

A further experiment concerns the target T11, ELF5 (Homo sapiens, UniProt Q9UKW6-2 1-255).
T11 sequence: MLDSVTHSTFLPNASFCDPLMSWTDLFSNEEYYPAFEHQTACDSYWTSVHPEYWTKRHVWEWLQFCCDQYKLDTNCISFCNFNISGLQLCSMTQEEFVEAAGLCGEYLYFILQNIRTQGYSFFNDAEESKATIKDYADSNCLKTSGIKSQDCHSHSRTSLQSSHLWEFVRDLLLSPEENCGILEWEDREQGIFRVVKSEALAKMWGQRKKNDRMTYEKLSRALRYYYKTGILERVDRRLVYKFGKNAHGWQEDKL
The following applies: protein: recombinant; tags: N-terminal GST; dsDNA, one strand shown. The procedure, abridged: as §1

The target of another experiment is T12, ETV3 (Homo sapiens, UniProt P41162-2 1-143).
T12 sequence: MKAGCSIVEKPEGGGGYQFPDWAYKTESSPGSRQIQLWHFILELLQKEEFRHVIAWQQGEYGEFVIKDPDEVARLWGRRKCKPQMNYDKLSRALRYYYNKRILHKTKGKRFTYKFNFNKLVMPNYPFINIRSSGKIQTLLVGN
The following applies: protein: recombinant; tags: N-terminal GST; dsDNA, one strand shown. The procedure, abridged:
as §1

The target of a further experiment is ETV6 (Homo sapiens, UniProt P41212 1-452). The following applies: protein: recombinant; tags: N-terminal GST; dsDNA, one strand shown. Put shortly:
as §1

ETV1, sequence (P50549 whole entry): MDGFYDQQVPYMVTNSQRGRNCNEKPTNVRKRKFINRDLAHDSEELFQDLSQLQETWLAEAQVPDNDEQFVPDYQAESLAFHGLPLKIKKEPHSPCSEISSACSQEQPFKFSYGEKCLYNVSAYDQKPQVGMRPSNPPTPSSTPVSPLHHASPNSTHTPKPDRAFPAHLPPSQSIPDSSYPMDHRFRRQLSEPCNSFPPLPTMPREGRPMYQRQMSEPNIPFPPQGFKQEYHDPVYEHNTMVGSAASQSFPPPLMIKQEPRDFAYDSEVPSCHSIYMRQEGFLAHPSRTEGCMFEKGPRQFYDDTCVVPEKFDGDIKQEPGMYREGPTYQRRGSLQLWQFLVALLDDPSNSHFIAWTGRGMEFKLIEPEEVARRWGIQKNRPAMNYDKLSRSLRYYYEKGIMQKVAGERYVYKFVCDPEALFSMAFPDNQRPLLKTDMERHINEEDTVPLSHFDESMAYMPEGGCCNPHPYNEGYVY
HSF1, sequence (Q00613 whole entry): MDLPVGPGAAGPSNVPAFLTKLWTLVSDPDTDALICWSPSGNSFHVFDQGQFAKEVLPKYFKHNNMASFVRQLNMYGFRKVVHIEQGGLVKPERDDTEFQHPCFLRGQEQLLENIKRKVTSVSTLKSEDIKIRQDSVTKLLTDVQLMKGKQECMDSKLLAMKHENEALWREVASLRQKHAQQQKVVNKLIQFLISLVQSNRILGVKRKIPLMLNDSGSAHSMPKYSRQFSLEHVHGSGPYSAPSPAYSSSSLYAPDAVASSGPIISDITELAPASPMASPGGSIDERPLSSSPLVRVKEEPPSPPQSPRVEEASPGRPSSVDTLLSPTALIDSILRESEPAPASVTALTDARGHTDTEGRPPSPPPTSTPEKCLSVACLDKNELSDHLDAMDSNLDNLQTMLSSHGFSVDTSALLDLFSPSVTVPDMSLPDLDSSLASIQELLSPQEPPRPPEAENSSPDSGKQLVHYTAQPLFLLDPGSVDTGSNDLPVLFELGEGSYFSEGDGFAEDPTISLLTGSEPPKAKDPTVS
ETV6, sequence (P41212 whole entry): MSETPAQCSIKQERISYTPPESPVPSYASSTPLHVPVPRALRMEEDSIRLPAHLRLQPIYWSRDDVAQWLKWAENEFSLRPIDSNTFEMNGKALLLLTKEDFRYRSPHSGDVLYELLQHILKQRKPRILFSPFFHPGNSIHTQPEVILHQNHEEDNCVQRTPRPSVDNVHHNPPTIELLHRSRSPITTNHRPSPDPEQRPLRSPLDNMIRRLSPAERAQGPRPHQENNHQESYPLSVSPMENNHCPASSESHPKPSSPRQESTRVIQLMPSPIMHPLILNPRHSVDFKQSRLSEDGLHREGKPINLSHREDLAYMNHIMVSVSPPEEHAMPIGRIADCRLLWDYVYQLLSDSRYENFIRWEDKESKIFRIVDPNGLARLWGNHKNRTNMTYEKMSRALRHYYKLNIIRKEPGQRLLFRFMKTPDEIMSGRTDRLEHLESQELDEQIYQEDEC
CRX, sequence (O43186 whole entry): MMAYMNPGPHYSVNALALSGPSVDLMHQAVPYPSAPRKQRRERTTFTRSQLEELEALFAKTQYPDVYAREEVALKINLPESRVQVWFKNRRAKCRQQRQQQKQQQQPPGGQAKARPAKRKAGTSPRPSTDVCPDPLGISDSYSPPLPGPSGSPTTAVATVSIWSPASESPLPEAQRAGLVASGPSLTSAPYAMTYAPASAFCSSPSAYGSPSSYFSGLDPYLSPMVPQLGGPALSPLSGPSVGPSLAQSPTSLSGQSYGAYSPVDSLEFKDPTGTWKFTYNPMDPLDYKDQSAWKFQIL
ELF4, sequence (Q99607 whole entry): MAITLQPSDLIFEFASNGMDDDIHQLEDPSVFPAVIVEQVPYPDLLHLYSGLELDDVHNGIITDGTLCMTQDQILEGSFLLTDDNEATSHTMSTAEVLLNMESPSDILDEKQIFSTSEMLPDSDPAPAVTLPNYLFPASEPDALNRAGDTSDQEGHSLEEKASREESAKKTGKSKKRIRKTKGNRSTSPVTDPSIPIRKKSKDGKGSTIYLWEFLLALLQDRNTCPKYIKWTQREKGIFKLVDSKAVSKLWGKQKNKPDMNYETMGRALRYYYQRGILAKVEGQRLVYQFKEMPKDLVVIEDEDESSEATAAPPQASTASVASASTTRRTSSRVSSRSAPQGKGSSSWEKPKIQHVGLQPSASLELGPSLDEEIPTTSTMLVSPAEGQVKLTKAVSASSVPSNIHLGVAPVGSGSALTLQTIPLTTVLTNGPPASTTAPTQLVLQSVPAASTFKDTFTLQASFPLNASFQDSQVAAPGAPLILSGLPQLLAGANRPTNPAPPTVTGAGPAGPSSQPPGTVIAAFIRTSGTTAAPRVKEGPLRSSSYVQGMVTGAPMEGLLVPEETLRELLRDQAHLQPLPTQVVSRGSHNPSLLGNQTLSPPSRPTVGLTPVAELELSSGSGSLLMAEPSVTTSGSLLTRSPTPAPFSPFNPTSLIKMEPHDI
ETV5, sequence (P41161 whole entry): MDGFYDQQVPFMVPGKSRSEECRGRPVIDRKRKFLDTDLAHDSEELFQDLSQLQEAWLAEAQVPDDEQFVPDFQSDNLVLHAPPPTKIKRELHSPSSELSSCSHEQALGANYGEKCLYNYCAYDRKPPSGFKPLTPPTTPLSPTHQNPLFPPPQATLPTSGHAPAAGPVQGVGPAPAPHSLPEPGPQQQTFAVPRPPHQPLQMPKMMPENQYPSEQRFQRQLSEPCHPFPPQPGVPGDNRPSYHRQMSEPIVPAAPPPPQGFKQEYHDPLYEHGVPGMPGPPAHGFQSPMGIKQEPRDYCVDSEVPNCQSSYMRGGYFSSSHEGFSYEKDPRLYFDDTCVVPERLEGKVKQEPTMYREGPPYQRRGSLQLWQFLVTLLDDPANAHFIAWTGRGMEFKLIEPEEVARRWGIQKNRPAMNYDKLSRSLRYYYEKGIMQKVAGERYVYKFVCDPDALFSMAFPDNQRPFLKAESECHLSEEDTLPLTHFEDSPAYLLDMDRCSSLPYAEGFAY

In the case of GATCTT, the binding signal in the experiment with FEV is 1.14 fold enrichment (6-mer frequency, TF over GST control); in the experiment with ETV5 it was 1.21 fold enrichment (6-mer frequency, TF over GST control); with HSF1 it was 1.62 fold enrichment (6-mer frequency, TF over GST control); with SPIC, 1.42 fold enrichment (6-mer frequency, TF over GST control); with ELF4 it was 1.26 fold enrichment (6-mer frequency, TF over GST control); with ELK4, 1.23 fold enrichment (6-mer frequency, TF over GST control). In addition, the binding signal with ETV2 is 1.18 fold enrichment (6-mer frequency, TF over GST control); with ELF3, 1.43 fold enrichment (6-mer frequency, TF over GST control); with CRX, 1.71 fold enrichment (6-mer frequency, TF over GST control); in the experiment with ETV1, 1.25 fold enrichment (6-mer frequency, TF over GST control); with ERF it was 1.15 fold enrichment (6-mer frequency, TF over GST control); in the experiment with ETV3L, 1.15 fold enrichment (6-mer frequency, TF over GST control). Further, the binding signal with ETS2 is 1.15 fold enrichment (6-mer frequency, TF over GST control); with SPDEF it was 1.42 fold enrichment (6-mer frequency, TF over GST control); with ETV7, 1.28 fold enrichment (6-mer frequency, TF over GST control); with ELF5 it was 1.29 fold enrichment (6-mer frequency, TF over GST control); with ETV3, 1.24 fold enrichment (6-mer frequency, TF over GST control); in the experiment with ETV6, 1.14 fold enrichment (6-mer frequency, TF over GST control).

The record behind these values is PMC7862700, “An all-to-all approach to the identification of sequence-specific readers for epigenetic DNA modifications on cytosine”.
